Measurements reported in PubChem BioAssay (NCI).
Compounds without any hit were thinned out: in the full panel of roughly 83,000, 20% have a hit.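 The endpoint reported here, percent growth, reads 100 for growth as untreated, 0 for no net growth and -100 for all cells dead.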 A number with no mark means an inactive call. The source made the active and inactive calls. Rule for the calls: active = growth percent below 10; inactive = the rest.

What was measured:
Experiment in all cases: NCI-60 one-dose screen, 48 h (100 = growth as untreated, 0 = no growth, -100 = all killed)
Settings in all cases: 10 µM unless noted
[1] = system: DU-145 prostate
[2] = system: K-562 leukemia
[3] = system: MALME-3M melanoma
[4] = system: MDA-MB-231 breast
[5] = system: RXF 393 renal
[6] = system: SF-268 CNS
[7] = system: SF-295 CNS
[8] = system: SF-539 CNS
[9] = system: UACC-257 melanoma
[10] = system: M14 melanoma

Row | Structure (SMILES) | growth [1] | growth [2] | growth [3] | growth [4] | growth [5] | growth [6] | growth [7] | growth [8] | growth [9] | growth [10]
1 | C[C@@H]1C[C@@]2(C)[C@@H](CC[C@@H]3[C@@H]2CC[C@]2(C)C(=O)CC[C@@H]32)CC1=O | 108% | 93.1% | 118% | 103% | 49.7% | 102% | 90.7% | 95% | 113% | 96.9%
2 | O=[N+]([O-])c1cc([N+](=O)[O-])c(Nn2c3ccccc3c3ccccc32)c([N+](=O)[O-])c1 | 22.7% | 6.42% (active) | -16.2% (active) | -6.81% (active) | -4.31% (active) | 16.2% | -47.6% (active) | 8.26% (active) | -22.6% (active) | 1.91% (active)
3 | CC(C)CCC1(CCCl)C(=O)NC(=O)NC1=O | 107% | 116% | 95.3% | 101% | 98.1% | 109% | 96.2% | 100% | 91.1% | 96.7%
4 | COc1ccc(N(CC(=O)NCCC[Te]c2ccccc2)C(=O)CNC(=O)OC(C)(C)C)cc1 | 48.9% | 97% | 137% | 1.63% (active) | 114% | 24.2% | -10.8% (active) | -9.65% (active) | 109% | 9.09% (active)
5 | c1cnc2[nH]cc(-c3csc(-c4cn(CCCCN5CCCCC5)c5ccccc45)n3)c2c1 | 107% | 10.9% | 92.8% | 83.3% | 87.3% | 86.1% | 94.8% | 86.5% | 112% | 50.2%
6 | O=C(CCCC1CCCCC1)OCC(Cl)(Cl)Cl | 105% | 99.8% | 102% | 116% | 114% | 97.1% | 102% | 104% | 109% | 105%
7 | CCCCCCCCOC(=O)CCN1CC1 | 98.5% | 119% | 110% | 114% | 107% | 95.9% | 120% | 99.4% | 103% | 107%
8 | CC(=O)O[C@H]1CC[C@H]2[C@@H]3CC=C4c5nc(-c6ccccc6)sc5CC[C@]4(C)[C@H]3CC[C@]12C | 86.1% | 8.09% (active) | 93.9% | 64.2% | 79.2% | 78.9% | -0.49% (active) | 13.8% | 64.6% | 61.5%
9 | COC(=O)[C@@H](C)C[C@H](Cc1ccccc1)NC(=O)c1nc([C@@H](C[C@H](C(C)C)N(C)C(=O)[C@@H](NC(=O)[C@H]2CCCCN2C)C(C)C)OC(C)=O)sc1C | 5.34% (active) | 8.3% (active) | 54% | -11.6% (active) | 44.4% | 17.6% | 15.4% | -16.5% (active) | 59.9% | -43.4% (active)
10 | [Cl][Hg][c]1cc(Br)cc(Br)c1 | 79.3% | 6.31% (active) | 69.8% | 19.8% | -18.3% (active) | 25.6% | 80.2% | 38.9% | 58.5% | 46.1%
11 | Cn1cc(C2=C(c3cn(C4CCN(Cc5ccccn5)CC4)c4ccccc34)C(=O)NC2=O)c2ccccc21 | 70% | 91.3% | -3.24% (active) | 79.8% | 90.9% | 82.8% | 97.1% | 89.6% | -0.885% (active) | 16.5%
12 | OCCNC(Cc1ccccc1)c1ccc2c(c1)OCO2 (stereo not given) | 101% | 84.1% | 90.8% | 98.7% | 109% | 97.9% | 90% | 104% | 90.1% | 88.5%
13 | C=CCn1cc(C=C2C(=O)N(C)C(=O)N(C)C2=O)c2ccccc21 | 108% | 108% | 97.4% | 88.4% | 89.9% | 97.8% | 66.4% | 102% | 94.4% | 88.9%
14 | Cc1ccc(S(=O)(=O)C(Cl)(Cl)Cl)cc1 | 109% | 93.3% | 92.5% | 95.8% | 102% | 97.5% | 91.1% | 99.9% | 86.1% | 94.6%
15 | Fc1c[c-]c(-c2ccccn2)c(F)c1.[CH3-].[Pt+2].c1ccc([PH+](c2ccccc2)c2ccccn2)cc1 | 15.9% | 4.86% (active) | -75.5% (active) | -70.6% (active) | -64.8% (active) | 22.8% | 5.67% (active) | -46.7% (active) | 0.865% (active) | -30.4% (active)
16 | CC(=O)[O][Hg][O]C(C)=O | 94.8% | 29.7% | 54.3% | 110% | 98.2% | 96.6% | 90.3% | 108% | 90.8% | 88.3%
17 | COC(=O)[C@@H](C)C[C@H](Cc1ccccc1)NC(=O)c1csc([C@@H](C[C@H](C(C)C)N(C)C(=O)[C@@H](NC(=O)[C@H]2CCCCN2C)c2ccc(F)cc2)OC(C)=O)n1 | 6.65% (active) | 2.45% (active) | 65.8% | -9.8% (active) | 74.7% | 13.2% | 3.25% (active) | -17.9% (active) | 53.2% | -6.9% (active)
18 | COC(=O)[C@@H](C)C[C@H](Cc1ccccc1)NC(=O)c1csc([C@@H](C[C@H](C(C)C)N(C)C(=O)[C@H](C)NC(=O)[C@H]2CCCCN2C)OC(C)=O)n1 | 4.34% (active) | 10% (active) | 44.2% | 19.5% | 8.78% (active) | 46.9% | 17% | -2.07% (active) | 45.8% | 5.98% (active)
19 | CC[C@H](C)[C@H](NC(=O)C12C3C4C1C1C2C3C41NC(C)=O)C(=O)N(C)[C@H](C[C@@H](OC(C)=O)c1nc(C(=O)N[C@@H](Cc2ccccc2)C[C@H](C)C(=O)OC)cs1)C(C)C (stereo not given in full) | 1.99% (active) | 8.82% (active) | 58.6% | 22.1% | 41.9% | 27.5% | 13% | 5.34% (active) | 44.2% | 1.02% (active)
20 | Nc1ccc2c(c1)Cc1cc(Br)ccc1-2 | 109% | 92.2% | 118% | 84% | 112% | 88% | 107% | 100% | 122% | 118%
21 | CC1(C)C(C(=O)c2cn(CCCCF)c3ccccc23)C1(C)C | 105% | 71.3% | 92.9% | 94% | 84.5% | 98.8% | 91.5% | 93.2% | 81.1% | 95%
22 | C=C1C[C@](OC)([C@H](O)C(=O)N[C@@H](OC)[C@@H]2C[C@@H](O)C(C)(C)[C@@H](C[C@@H](COC)OC)O2)O[C@H](C)[C@@H]1C | -49.9% (active) | -50.1% (active) | -71.1% (active) | -55.7% (active) | -92.7% (active) | -32.4% (active) | -51.4% (active) | -65.9% (active) | -53.4% (active) | -54.6% (active)
23 | C[C@]12CC[C@H]3[C@@H](C[C@@H]4SC(Nc5ccccc5)=N[C@@]45CC(O)CC[C@]35C)[C@@H]1CCC2O (stereo not given in full) | 14.2% | 4.96% (active) | 71.2% | 35.8% | -32.3% (active) | 9.68% (active) | 7.36% (active) | -34.3% (active) | 69.3% | 53.4%
24 | O=[N+]([O-])CC(c1ccccc1Cl)c1c(-c2ccccc2)[nH]c2ccccc12 (stereo not given) | 43.7% | 12.4% | 42.1% | 46.2% | 27.8% | 50.1% | 24.3% | 27.2% | 48.9% | 21.3%
25 | O=C(CC1(O)C(=O)N(Cc2ccccc2)c2ccc(F)cc21)c1ccc(C(=O)NCC2CCC3(CC2)OOC2(CCCCC2)OO3)cc1 (stereo not given) | -94.3% (active) | -42.7% (active) | -69.2% (active) | -74% (active) | -80.4% (active) | -60.3% (active) | -14.1% (active) | -84.8% (active) | -2.89% (active) | 15.3%
26 | C[C@]12CCc3sc(NCCc4ccccc4)nc3C1=CC[C@@H]1[C@@H]2CC[C@]2(C)C(=O)CC[C@@H]12 | 33.9% | 5.14% (active) | 73.3% | 83.1% | 20% | 83.9% | 68.4% | 64.8% | 87.4% | 85.4%
